# Screening data from PubChem BioAssay.
# Shown are actives, neighbours in structure and some others; about 1.8% of the full set was active somewhere.
# S1P2 agonist – agonists of human S1P2 receptor; O95136; S1P2-expressing cell line, agonist reporter read-out; activation, % at 4.5 µM; hit rate 0.46% among 97,000; AID 729; in the data active means activation above about 16%;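 further: 0% = vehicle low control and 100% = maximal reference agonist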
# Target sequence (O95136 whole entry, looked up): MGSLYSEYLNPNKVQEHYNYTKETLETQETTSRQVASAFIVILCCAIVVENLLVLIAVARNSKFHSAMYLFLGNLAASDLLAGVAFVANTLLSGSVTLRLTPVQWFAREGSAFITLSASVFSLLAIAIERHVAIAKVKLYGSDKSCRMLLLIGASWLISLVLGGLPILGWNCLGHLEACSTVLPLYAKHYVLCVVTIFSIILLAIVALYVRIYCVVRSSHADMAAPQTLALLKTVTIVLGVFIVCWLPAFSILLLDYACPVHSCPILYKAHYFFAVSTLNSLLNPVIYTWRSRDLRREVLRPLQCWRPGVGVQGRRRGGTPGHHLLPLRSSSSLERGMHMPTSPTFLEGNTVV
# GALR2 agonist – activates the human galanin receptor 2. activation, % (test concentration not listed). AID 803. hit rate 0.48% among 140,000. GALR2-expressing cells, agonist activation read-out. O43603; in the data active means activation above about 5%, passing the limit was not always enough;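 further: 0% = vehicle buffer wells and 100% = reference agonist at full effect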
# MRP1 act – MRP-1 activation; viability increase, % at 10 µM; hit rate 0.61% among 140,000; H69AR cells + doxorubicin, viability rescue, CellTiter-Glo; AID 799;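 active means viability gain under doxorubicin at or above a set limit, the compound median plus 3 SD, cut at about 4.7% in these data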;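 further: MRP-1 overexpressing cells given doxorubicin 25 µM after compound pretreatment; 18-22 h compound pretreatment then 72 h with doxorubicin before readout; 0% = doxorubicin-only wells and 100% = vehicle-treated cells without doxorubicin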
# GALR2 antag – blocks the human galanin receptor 2; O43603; hit rate 0.39% among 140,000; GALR2-expressing cells, antagonist mode; inhibition, % at 4 µM; in the data active means inhibition above about 27%;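 further: cells stimulated with galanin 1-16 at roughly its EC80; 0% = agonist challenge control and 100% = basal control without agonist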
# S1P2 blocker – blocks the human S1P2 receptor | O95136 | cell-based S1P2 antagonist assay, inhibition at 5 uM | inhibition, % at 5 µM | hit rate 0.21% among 97,000 | AID 736; in the data active means inhibition above about 45%;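 further: CRE beta-lactamase reporter cells expressing human S1P2 stimulated with S1P; 0% = agonist at EC80 alone and 100% = agonist plus reference antagonist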
# MRP reversal – reverses drug resistance mediated by MRP; H69AR cells + 2 uM doxorubicin, CellTiter-Glo, 72 h; differential viability (reversal), % at 10 µM; hit rate 0.04% among 85,000; AID 602;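 active means viability drop by adding the cancer drug above about 55%, with treated viability meeting a 40% cutoff, limit read from the data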;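 further: viability without doxorubicin minus viability with 2 µM doxorubicin for each compound; larger differential means the compound sensitizes cells more to doxorubicin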
# GALR2 agon conf – confirmation of human galanin receptor 2 (GALR2) agonists; shares compounds with GALR2 agonist; activation, % at 5.6 µM; GALR2-expressing cells, agonist activation; hit rate 10% among 460; in the data active means activation above about 8.4%;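 further: 0% = buffer-only vehicle wells and 100% = full reference agonist response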
# BLA act counter – beta-lactamase activation, GALR2 counterscreen; shares compounds with GALR2 agonist; CHO NFAT-bla reporter, beta-lactamase FRET activation; activation, % at 5.6 µM; hit rate 10% among 460; AID 865;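 active means activation above the screen-wide mean activation plus 3 SD, cut at about 8% in these data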;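 further: 0% = DMSO with PBS wells and 100% = thapsigargin positive control wells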
# Numbers without * were called inactive; . = not tested or not shown.
SMILES,S1P2 agonist,GALR2 agonist,MRP1 act,GALR2 antag,S1P2 blocker,MRP reversal,GALR2 agon conf,BLA act counter
COc1cc(C2=NOC(C(=O)NCc3cccs3)C2)cc(OC)c1OC (stereo not drawn),-1,88*,-4,7,-9,-41,-1,-2
O=S(=O)(NCc1ccc(F)cc1)c1ccc2c(c1)OCCO2,1,-1,-2,-4,-20,23,.,.
N#C/C(=C\c1c(N2CCCCCC2)nc2ccccn2c1=O)C(=O)NC1CCS(=O)(=O)C1 (stereo not drawn),.,8.9*,-1,-20,.,.,0,0
CC1CN(Cc2cc(=O)[nH]c(C(C)C)n2)CC(C)O1 (stereo not drawn),0,46*,0,-11,0,.,-1,0
COc1cc(SC)ccc1C(=O)NCCOc1c(C)cc(C)cc1C,-3,-4,0,14,-15,.,.,.
Cc1ccc(C(=O)N(CC(=O)Nc2ccc(Cl)c(Cl)c2)Cc2ccco2)cc1,.,-2,-1,-3,.,.,.,.
O=C(COC(=O)c1cc(Cl)ccc1Cl)NCCN1C(=O)CSC1=O,.,12*,0,19,.,.,-1,-3
Cc1nn(Cc2c(Cl)cccc2Cl)c(C)c1NC(=O)c1sc2ccccc2c1Cl,0,12*,1,-4,-12,.,6,0
CS(=O)(=O)N1N=C(c2ccc3nccnc3c2)CC1c1ccccc1 (stereo not drawn),-5,-3,-2,6,-1,.,.,.
CCOC(=O)c1nnc(-c2ccc(C)cc2)nc1Oc1ccccc1Cl,-2,-2,0,10,0,.,.,.
O=C(NCc1cccnc1)/C(=C/c1ccc(-c2cccc(C(F)(F)F)c2)o1)NC(=O)c1ccccc1,-3,-2,-3,9,-4,.,.,.
O=C(Nc1ccccc1)Nc1cc(Cl)cc(Cl)c1,-4,-2,-3,21,-17,-1,.,.
COCCCn1c(SCC(=O)Nc2nnc(C)s2)nnc1-c1ccoc1C,-7,-3,-1,-10,4,-23,.,.
O=c1cc(-c2cccs2)oc2ccc(Cl)cc12,-2,-1,-4,4,4,12,.,.
Cc1cc2ncn(C3CC(=O)N(Cc4ccc(N5CCCC5=O)cc4)C3=O)c2cc1C (stereo not drawn),-9,-1,0,-3,15,.,.,.
N=C(N)SCc1cn2ccccc2n1,.,0,4.9*,-11,.,.,.,.
Cc1ccc(S(=O)(=O)NC(=O)NCc2ccc3c(c2)OCO3)cc1,-5,152*,-1,-2,16,.,0,-2
CC(=O)Nc1c(S(=O)(=O)c2ccccc2)c2nc3ccccc3nc2n1Cc1ccccc1,4,10,1,-7,4,.,1,6
O=C(NN1C(=O)C2C3C=CC(C3)C2C1=O)c1cccc(Cl)c1 (stereo not drawn),.,-1,1,-8,.,.,.,.
CC(=O)Nc1ccc(Nc2ncnc3c2cnn3-c2ccc(C)cc2C)cc1,-7,76*,-1,-5,-1,-12,-1,-2
O=C(CCn1c(=O)c2ccccc2n(CC(=O)NCCC2=CCCCC2)c1=O)NCc1ccco1,-8,86*,-3,15,15,4,-1,-4
Cc1[nH]nc(N=CC2=C(O)CC(C)(C)CC2=O)c1-c1ccccc1,-5,14*,0,2,0,5,-1,-3
CCC(=O)N1CCc2cc(Br)cc(S(=O)(=O)CCC(=O)NCCc3ccccc3)c21,-5,-3,0,7,-10,.,.,.
O=S(=O)(Nc1cccnc1)c1ccc(Cl)cc1,-3,80*,-1,0,12,6,0,-1
Cc1c(Cl)c([N+](=O)[O-])nn1CC(=O)N1CCCC1,.,-2,-1,-2,.,.,.,.
SMILES,S1P2 agonist,GALR2 agonist,MRP1 act,GALR2 antag,S1P2 blocker,MRP reversal,GALR2 agon conf,BLA act counter
CCOC(=O)c1ccc(NC(=S)N2CCSC2c2ccc(OC)cc2)cc1 (stereo not drawn),.,1,-1,-16,.,.,.,.
Cc1cc(C)cc(NCc2cc(=O)oc3cc(-c4ccccc4)c(O)cc23)c1,.,2,-2,4,.,.,.,.
CC(c1ccccc1)N1CC(C(=O)N2CCN(c3ccc(F)cc3)CC2)CC1=O (stereo not drawn),-2,-1,-3,-8,10,5,.,.
CC(C)Cn1c(N)c(C(=O)NCC2CCCO2)c2nc3ccccc3nc21 (stereo not drawn),14,12*,-4,0,-31,-23,2,3
CC(C)NC(=S)NNC(=O)C12CC3CC(CC(C3)C1)C2,-4,12*,0,3,-7,13,-1,-2
CN(C)N1C(N)=C(C#N)C(c2cccc3ccccc23)C2=C1CC(c1ccccc1)CC2=O (stereo not drawn),.,0,-5,6,.,.,.,.
Cc1cc2c(c(=O)n1Cc1ccc3c(c1)OCO3)C(c1cccnc1)C(C#N)=C(N)O2 (stereo not drawn),-11,23*,0,-3,9,-12,-1,-2
Cc1ccc2nc(-c3ccc(NS(=O)(=O)c4ccccc4)cc3)sc2c1,.,11*,-3,-8,.,.,0,2
C=CCNC(=O)c1c(N)n(-c2cccc(S(N)(=O)=O)c2)c2nc3ccccc3nc12,10,8,0,-6,1,-21,2,6
O=C1Nc2ccccc2C12OCC(COc1ccc(Cl)cc1)O2 (stereo not drawn),0,-2,1,-6,-28,11,.,.
O=C(CSc1nnc(-c2ccc(F)cc2)c2ccccc12)Nc1ccccc1Cl,.,0,-4,-7,.,.,.,.
Cc1ccc(-c2csc3ncn(-n4c(C)ccc4C)c(=O)c23)o1,-4,-1,-2,-5,7,20,.,.
O=C(NCc1ccccn1)c1cc(-c2ccc(-c3ccccc3)cc2)nc2ccccc12,.,-1,5.5*,6,.,.,.,.
COC(=O)c1cc(NC(=O)CSc2nncn2C)cc(C(=O)OC)c1,-1,16*,-1,-5,5,1,-1,-1
CCc1[nH]nc2c1C(c1cccc(OC(=O)N3CCOCC3)c1)C(C#N)=C(N)O2 (stereo not drawn),-1,-1,-2,-2,2,24,.,.
CCC(C)(C)NC(=O)C(c1cccn1C)N(C(=O)Cn1nnc2ccccc21)c1ccc(OC)cc1 (stereo not drawn),-4,1,-4,-8,10,-19,.,.
COc1cc(/C=N/NC(=O)c2ccc(COc3cc(C)ccc3C(C)C)cc2)cc(OC)c1O,.,8.4*,-2,0,.,.,8,-1
Cc1ccc(C(=O)CSc2nnc(-c3ccccc3)n2-c2ccccc2)o1,-6,1,-2,4,17,0,.,.
O=C1CSC(=Nc2cc(Cl)ccc2Cl)N1,-7,27*,-1,15,-1,13,0,-1
CC1(C)CC(=O)C=C(Nc2ccc(S(N)(=O)=O)cc2)C1,-11,41*,-2,7,-13,-4,-1,-2
